Reference: PubChem BioAssay
Unmarked numbers belong to inactive results. Calls of active or inactive are those of the source.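 The calls were made as follows: active = inhibition above 54%, about 3 SD of non-fluorescent compounds; inactive = the rest.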

These molecules were tested against AP-2 complex subunit beta (Homo sapiens) (UniProt P63010) (assay: beta-arrestin/AP2 interaction blockers – biochemical, validation set, GST-AP2 beads, flow cytometry, pilot screen (AID 504541;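 also: AP2 carries R879A mutation and is captured from E. coli lysate; bead-bound FITC arrestin peptide fluorescence measuring arrestin peptide binding to AP2; 0% = DMSO wells and 100% = excess unlabeled arrestin peptide control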)). Details: FITC arrestin peptide, at 10 µM, hits give high values, AP2 beta2 appendage fragment, R879A mutant.
Chain of AP-2 complex subunit beta (Homo sapiens) (P63010 whole entry, looked up, the tested form may be a part, one chain of several): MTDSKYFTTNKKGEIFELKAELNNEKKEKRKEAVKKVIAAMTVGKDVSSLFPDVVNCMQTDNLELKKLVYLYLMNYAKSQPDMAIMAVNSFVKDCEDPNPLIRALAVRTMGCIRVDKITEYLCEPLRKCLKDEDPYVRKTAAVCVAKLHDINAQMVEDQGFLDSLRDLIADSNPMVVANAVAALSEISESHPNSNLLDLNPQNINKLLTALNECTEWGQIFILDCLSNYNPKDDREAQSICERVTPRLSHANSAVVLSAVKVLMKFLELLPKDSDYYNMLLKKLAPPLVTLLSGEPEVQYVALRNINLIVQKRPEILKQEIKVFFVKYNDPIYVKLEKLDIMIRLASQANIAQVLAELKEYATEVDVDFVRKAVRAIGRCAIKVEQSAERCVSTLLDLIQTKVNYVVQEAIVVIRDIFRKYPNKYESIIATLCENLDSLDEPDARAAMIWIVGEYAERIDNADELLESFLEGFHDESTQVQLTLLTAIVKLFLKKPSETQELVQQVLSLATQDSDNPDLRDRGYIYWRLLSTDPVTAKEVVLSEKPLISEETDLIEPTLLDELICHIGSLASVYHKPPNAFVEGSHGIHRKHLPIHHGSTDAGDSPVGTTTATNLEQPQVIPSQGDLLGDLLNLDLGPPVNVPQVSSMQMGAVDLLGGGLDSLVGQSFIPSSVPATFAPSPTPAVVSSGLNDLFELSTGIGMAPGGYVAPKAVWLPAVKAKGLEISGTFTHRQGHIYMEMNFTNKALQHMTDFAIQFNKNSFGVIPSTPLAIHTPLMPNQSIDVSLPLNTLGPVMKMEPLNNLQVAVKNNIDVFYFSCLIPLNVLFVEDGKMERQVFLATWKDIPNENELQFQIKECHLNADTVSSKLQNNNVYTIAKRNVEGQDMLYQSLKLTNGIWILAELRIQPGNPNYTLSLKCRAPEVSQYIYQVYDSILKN

Structure (SMILES)	inhibition
Cc1oc2cc(O)cc(O)c2c(=O)c1-c1ccc2c(c1)OCCCO2	21%
O=C(c1ccco1)N1CCCN(Cc2nc(-c3ccc4c(c3)OCO4)no2)CC1	7.41%
COc1ccc2nc(S(=O)Cc3ncc(C)c(OC)c3C)[nH]c2c1 (stereo not given)	-8.15%
CSCCC(NC(C)=O)C(=O)Oc1ccc2c3c(c(=O)oc2c1)CCCC3 (stereo not given)	17.4%
CCOC(=O)C1NN=C(C(=O)c2ccccc2)C1c1ccc(Cl)cc1 (stereo not given)	-2.22%
CSCCC(NC(=O)OC(C)(C)C)C(=O)Oc1ccc2c(=O)c(-c3ccc4c(c3)OCCO4)coc2c1 (stereo not given)	3.81%
COc1cc2c(cc1OC)/C(=C/c1ccc(Cl)cc1)C(=O)OC2	10.1%
COc1ccc(-c2coc3c(CN4CCOCC4)c(O)ccc3c2=O)cc1	55.9% (active)
OCCC1CN(Cc2ccccc2-c2ccco2)CCN1C1CCCC1 (stereo not given)	-16.3%
O=C(O)C1CCN(C(=O)COc2ccc3c4c(c(=O)oc3c2)CCC4)CC1	-5%
Cc1ccc(C(=O)NCCNC(=O)c2ccccc2)cc1	-2.62%
CC(=O)OCC(=O)[C@@]1(O)CC[C@H]2[C@@H]3CCC4=CC(=O)C=C[C@]4(C)[C@H]3[C@@H](O)C[C@@]21C	8.75%
CCCc1cc(C(N)=S)ccn1	7.42%
Cc1ccc(Cl)c(Nc2ccccc2C(=O)O)c1Cl	1.34%
COc1ccccc1/C=C/C(=O)OCCN1CCOCC1	0.96%
Fc1ccc(-c2cc(-c3ccccc3)nc(-n3cccn3)n2)cc1	34.7%
O=c1c(-c2ccccc2)c(O)c2cccc3c2n1CCC3	-7.94%
COc1cc(CC(=O)NCCc2ccc(S(N)(=O)=O)cc2)cc(OC)c1OC	-9.64%
CN(C)CCC(c1ccc(Cl)cc1)c1ccccn1 (stereo not given)	4.35%
Cc1ccc2nc(N=C(N)N)nc(C)c2c1	0.05%

Structure (SMILES)	inhibition
CCn1c(N2CCN(CC(=O)c3c(C)n(C)c4ccc(OC)cc34)CC2)nc2c1c(=O)[nH]c(=O)n2C	12.1%
CC1(c2ccccc2)CC(C)(C)N2C(=O)C(=O)c3cccc1c32 (stereo not given)	0.89%
O=C(COc1cc(O)c2c(=O)c3ccccc3oc2c1)OCc1ccccc1	-5.28%
C[N+](C)(C)CCOP(=O)([O-])OC[C@H](O)CO	-6.21%
O=C(/C=C/Sc1ccccc1)c1ccccc1	14.1%
O=C1Cc2ccccc2C(c2ccccc2)N1 (stereo not given)	56.3% (active)
Cc1ccc(NC(=O)CSc2nc(O)c(Cc3ccccc3)c(=O)n2-c2ccccc2)cc1	16.9%
COCCn1c(SCCOc2ccccc2)nc2ccccc2c1=O	-3.51%
CC(=O)Oc1ccc2c(=O)c(Oc3ccccc3[N+](=O)[O-])coc2c1	-1.47%
CCc1c(C(C)=O)oc2ccc3c(C)cc(=O)oc3c12	-11.6%
COc1ccc(-c2[nH]ncc2CN(C)C(C)c2ccon2)c(OC)c1 (stereo not given)	8%
Cc1c(O)c(=O)ccn1C	-9.42%
COc1ccc2cc(C(=O)Nc3ccc(S(N)(=O)=O)cc3)sc(=O)c2c1OC	-1.93%
Cc1cnc(NC(=O)C2=C(O)c3ccccc3S(=O)(=O)N2C)s1	8.13%
O=C(O)c1ccc(N2C(=O)/C(=C\c3ccccc3)N=C2c2ccccc2)cc1	-10.8%
O=C(CCC(=O)NCCO)NCCO	-1.09%
CC(=O)O[C@H]1C[C@@]2(C)[C@@H](C[C@@H](O)[C@H]3[C@@]4(C)CC[C@@H](O)[C@@H](C)C4CC[C@@]32C)/C1=C(\CCC=C(C)C)C(=O)O (stereo not given in full)	-14.5%
O=C(c1cc2cc(Br)ccc2o1)N1CCCC1	-6.7%
CCOc1ccc2nc(NC(=O)NC3CCCCC3)sc2c1	42.2%
O=C(/C=C/c1c[nH]c2ccccc12)c1cccc2ccccc12	-4.72%
